{
  "source": "PubChem BioAssay (Tox21)",
  "note": "“And” between values parts separate entries of the source, which are not always exact repeats. Equal values may be shown once. Records with an inconclusive call do not appear. Where a call stands in place of a potency, no number is given. The source holds several records for some structures; these can differ, active in one and inactive in another. The source made the active and inactive calls. The call rests on the fitted dose curve; in most records, active means well fitted cell-killing curve with a large enough effect in the repeat runs; inconclusive means weak or mixed curves, or effect the other way; inactive means flat fitted curve, though single readings scatter. Potency means the concentration at half of the fitted maximal effect.",
  "data": [
    {"assay": "qHTS assay to identify small molecule antagonists of the retinoid acid receptor (RAR) signaling pathway - cell viability counter screen (AID 1159551); further: nearly all actives have a fitted effect of over 35% in size", "conditions": "C3RL4 cells viability, ATP luminescence (CellTiter-Glo), 6 h; series mostly up to 92.4 µM; activity change, negative = cytotoxicity: at the top concentration", "text": "U.S. Tox21 Program National Center for Advancing Translational Sciences [NCATS] NIH Chemical Genomics Center [NCGC] U.S. Environmental Protection Agency [EPA] National Institutes of Environmental Health Sciences [NIEHS] National Toxicology Program [NTP] U.S. Food and Drug Administration [FDA] Tox21 Assay Overview: All-trans Retinoic acid (atRA) is the potent natural metabolite of retinol and plays an important role in normal embryonic development and maintenance of cellular phenotype in adult animals. atRA is the activating ligand for the retinoic acid receptors (RARs) which form heterodimers with retinoid X receptors (RXRs) on the retinoic acid response element (RARE). Through activation of the RAR/RXRs nuclear receptors, atRA regulates the transcription of a large number of protein-coding genes and regulatory RNAs. Intracellular levels of atRA are controlled by the retinol signaling pathway (RSP) that regulates the biosynthesis and catabolism of atRA to maintain physiological levels. Chemicals that interfere with the RSP can cause abnormal intracellular levels of atRA and therefore are potential developmental toxicants. To assess compounds for the potential adverse effect on embryonic development through interfering with retinol signaling, a cell-based RARE luciferase reporter gene assay was used. C3RL4 cell line (OARSA/CFSAN/FDA, Laurel, MD) was used to screen Tox21 10K compound library for identifying inhibitors of the RSP. Also cytotoxicity was assessed by determining the viability of cells based on the quantitation of ATP.\nTox21 Assay Protocol Summary: C3RL4 cells were seeded at 1,000/well in 4 uL of assay medium into white solid 1,536-well tissue culture plates (Greiner Bio-One North America Inc. Monroe, NC) using a Multidrop Combi (Thermo Scientific, Waltham, MA) dispenser. After incubation at 37 C and 5% CO2 for an overnight, 23 nL of compounds dissolved in DMSO, positive control or DMSO only were transferred by a Pintool station (Kalypsys, San Diego, CA). One ul of 1 uM (final concentration) of Retinol was added right after the compound addition by using a Flying Reagent Dispenser (FRD) (Aurora Discovery, San Diego, CA). After 6 hr incubation at 37 C and 5% CO2, 5 uL of CellTiter-Glo reagent (Promega Corporation, Madison, WI) was added to each assay plate using an FRD. Luminescence was quantified on a ViewLux plate reader (PerkinElmer, Waltham, MA) after 30 min incubation at room temperature.", "values": [
      {"smiles": "CCCCOCC1CO1", "note": "(stereo not given)", "Potency": "inactive"},
      {"smiles": "C[N+](C)(C)CC(=O)O", "Potency": "inactive"},
      {"smiles": "C[N+](C)(C)CC(=O)[O-]", "Potency": "inactive"},
      {"smiles": "CC(C)(C#N)N=NC(C)(C)C#N", "Potency": "inactive"},
      {"smiles": "CNC(=S)S", "Potency": "inactive"},
      {"smiles": "CCC1(c2ccc(N)cc2)CCC(=O)NC1=O", "note": "(stereo not given)", "Potency": "inactive"},
      {"smiles": "Cc1cccc(N=Nc2ccc(N(C)C)cc2)c1", "Potency": "inactive"},
      {"smiles": "ClC(Cl)(Cl)c1ccccc1", "Potency": "inactive"},
      {"smiles": "COP(=S)(OC)Oc1ccc(Sc2ccc(OP(=S)(OC)OC)cc2)cc1", "Potency": "inactive"},
      {"smiles": "CS(=O)(=O)NC(=O)c1cc(Oc2ccc(C(F)(F)F)cc2Cl)ccc1[N+](=O)[O-]", "Potency": "inactive"},
      {"smiles": "OC(c1ccc(Cl)cc1)(c1cncnc1)c1ccccc1Cl", "note": "(stereo not given)", "Potency": "inactive"},
      {"smiles": "Clc1cccc(C(Cl)(Cl)Cl)n1", "Potency": "inactive"},
      {"smiles": "CC(C)(O)C(=O)Nc1ccc([N+](=O)[O-])c(C(F)(F)F)c1", "Potency": "inactive"},
      {"smiles": "S=c1[nH]c2ccccc2[nH]1", "Potency": "inactive"},
      {"smiles": "C[C@]12CCC(=O)C=C1CC[C@@H]1[C@@H]2CC[C@@]2(C)[C@H]1CC[C@]2(C)O", "Potency": "inactive"},
      {"smiles": "CC1(C)C(C(=O)OC(C#N)c2cccc(Oc3ccccc3)c2)C1(C)C", "note": "(stereo not given)", "Potency": "inactive"},
      {"smiles": "CCOC(=O)c1ccccc1N", "Potency": "inactive"},
      {"smiles": "O=[N+]([O-])/N=C1\\NCCN1Cc1ccc(Cl)nc1", "Potency": "inactive"},
      {"smiles": "[CH3][Sn]([Cl])([Cl])[Cl]", "Potency": "inactive"},
      {"smiles": "O=[N+]([O-])c1ccc(Nc2ccccc2)cc1", "activity change, negative = cytotoxicity": "-7.37% (inactive)"},
      {"smiles": "CC(C)(c1ccccc1)c1ccc(O)cc1", "activity change, negative = cytotoxicity": "-8.08% (inactive)"},
      {"smiles": "COc1ccc(CO)cc1", "Potency": "inactive"},
      {"smiles": "CN(C)c1ccccc1", "Potency": "inactive"},
      {"smiles": "ClCc1ccccn1", "Potency": "inactive"},
      {"smiles": "CC1=C(C(=O)Nc2ccccc2)SCCO1", "Potency": "inactive"},
      {"smiles": "CCOS(=O)(=O)OCC", "activity change, negative = cytotoxicity": "1.6% (inactive)"},
      {"smiles": "CC(C)=CC1C(C(=O)OCN2C(=O)C3=C(CCCC3)C2=O)C1(C)C", "note": "(stereo not given)", "Potency": "inactive"},
      {"smiles": "N#Cc1c(Cl)c(Cl)c(Cl)c(C#N)c1Cl", "Potency": "37.8 µM (active) and 38.6 µM (active)"},
      {"smiles": "CCOP(=O)(O)OCC", "note": "(tested in a mixture with another compound)", "Potency": "inactive and 60.6 µM (active)"},
      {"smiles": "N#CCCCCC#N", "Potency": "inactive"},
      {"smiles": "Cc1cc(Cl)ccc1N=CN(C)C", "Potency": "inactive"},
      {"smiles": "CCOP(=S)(OCC)OP(=S)(OCC)OCC", "Potency": "inactive"},
      {"smiles": "C[C@]12CC[C@H]3[C@@H](CCC4=CC(=O)CC[C@@H]43)[C@@H]1CC[C@@H]2O", "Potency": "inactive"},
      {"smiles": "CC(C)=CC1C(C(=O)OCc2cccc(Oc3ccccc3)c2)C1(C)C", "note": "(stereo not given)", "Potency": "inactive"},
      {"smiles": "N#CC(c1ccccc1)c1ccccc1", "Potency": "inactive"},
      {"smiles": "Cc1ccc(N=CN(C)C=Nc2ccc(C)cc2C)c(C)c1", "Potency": "inactive"},
      {"smiles": "CC(O)CN(CC(C)O)CC(C)O", "note": "(stereo not given)", "Potency": "inactive"},
      {"smiles": "CCOP(=S)(OCC)SCSC(C)(C)C", "Potency": "inactive"},
      {"smiles": "CC[n+]1c(-c2ccccc2)c2cc(N)ccc2c2ccc(N)cc21", "Potency": "inactive"},
      {"smiles": "CCOP(=S)(OCC)SCn1c(=O)oc2cc(Cl)ccc21", "Potency": "inactive"}
    ]}
  ]
}
